Screen size: about 360,000 compounds; about 160 (0.044%) were called active. What follows is part of a selection rich in actives, with near analogues and random picks from the rest. Unmarked numbers belong to inactive results. Rule as the data show it: active = survival enhancement above about 18%; inactive = the rest.

This test is described as follows: compounds raising survival of dissociated human iPSCs – cell-based, ATPlite luminescence, primary screen (AID 602274).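 Also: cells exposed to compounds for 16 hours before the ATP read.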 Particulars: hiPSC single-cell survival, at 20 µM, stronger effect = higher value, 100% = ROCK inhibitor wells, 0% = DMSO.
On to `COC(=O)CCSc1cc([N+](=O)[O-])cc2c1c(C1OCCS1)nn2-c1ccccc1` (centres undefined), for which the survival enhancement was 19.1% (active).

For the compound `CN(C)c1ccnc(Oc2ccc(F)cc2)c1C#N`, the survival enhancement is 1.8%.

Take `COc1cc(C(=O)NC(=S)NCc2ccco2)cc(OC)c1OC`: the survival enhancement is -1.8%.

Consider `C[C@H](NC(=O)C1CC(=O)N(c2ccc3c(c2)OCCO3)C1)C(=O)N1CCC(C(=O)O)CC1` (some centres undefined), for which the survival enhancement is -0.4%.

With `C=CCOc1ccc(C2/C(=C(\O)c3c(C)[nH]c(C(=O)OC)c3C)C(=O)C(=O)N2CCN(C)C)cc1` (centres undefined), the survival enhancement is 3.5%.

Take `CCOC(=O)c1c(C)[nH]c(C(=O)NCCN2CCOCC2)c1C`: the survival enhancement is -0.1%.

Consider `COc1ccccc1CCNC(=O)c1cnccn1`, for which the survival enhancement is 0.7%.

Take `COC(=O)C1=C(C)N(C)C(C)=C(C(=O)OC)C1c1cccc(Br)c1`: the survival enhancement is 19.8% (active).

Regarding `COc1ccc2c(c1)cc1n2CCN=C1NN`, the survival enhancement was 3%.

In the case of `O=C(COC(=O)C1(c2ccc(F)cc2)CCCC1)N1CCNC1=O`, the survival enhancement was 0.5%.

In the case of `CCOc1ccc(OCC)c(-c2c(=O)n(OCc3ccc(Cl)cc3)c3ccccc3[n+]2[O-])c1`, the survival enhancement is 0%.

As for `CCc1c(C)sc(NC(=O)c2cccs2)c1C(N)=O`, the survival enhancement was -1.4%.

For `COc1ccccc1NC(=O)C(C)OC(=O)CC1CCCC1` (centres undefined), the survival enhancement was -0.5%.

As to `COc1cccc(CNC(=O)CN2C(=O)NC(Cc3ccccc3)(c3ccccc3)C2=O)c1` (centres undefined), the survival enhancement is -1.1%.

Take `COc1ccccc1NC(=O)N1CCCC1C(=O)NCc1cccs1` (centres undefined): the survival enhancement was -0.5%.

For the compound `COc1ccc(-n2nnnc2SCc2nc(N)nc(N3CCOCC3)n2)cc1`, the survival enhancement is -2.1%.

On to `Nc1ncnc2c1ncn2[C@@H]1O[C@H](C(=O)NCC(F)(F)F)[C@@H](O)[C@H]1O`, for which the survival enhancement was 1.8%.

Regarding `Cc1nc(C(F)(F)F)ccc1C(=O)N1CCC1(C)C(=O)NS(=O)(=O)c1ccc(F)cc1F` (centres undefined), the survival enhancement is -1.2%.

With `O=C(Nc1ccc(OC(F)(F)F)cc1)c1ccc2c(c1)no[n+]2[O-]`, the survival enhancement is -0.6%.

As to `C=Cc1ccc(C(=O)N2CCCC(CCC(=O)N3CCN(c4ccccn4)CC3)C2)cc1` (centres undefined), the survival enhancement was -0.4%.

On to `CN(Cc1ccc(F)cc1)C(=O)COc1ccc2ccccc2c1`, for which the survival enhancement was -0.4%.

With `Cc1ccc(Cl)c(OCC(=O)N(C)CC(=O)Nc2ccc(N3CCOCC3)cc2)c1`, the survival enhancement was 0%.

`O=C(Nc1ccc(N2CCOCC2)nc1)c1c(F)cccc1F`: the survival enhancement is -0.6%.

`Cc1noc(C)c1CSc1nc2cc(S(=O)(=O)N3CCOCC3)ccc2o1`: the survival enhancement is 8.5%.

As to `Cn1cc(CN2CCCC(CO)C2)c(-c2ccc(Oc3ccccc3)cc2)n1` (centres undefined), the survival enhancement was 4.5%.

Turning to `Cc1ccccc1N1CCN(Cc2nc(Cc3ccccc3F)no2)CC1`, the survival enhancement was -0.1%.

As for `COC(=O)C(C)Sc1ccc2nnc(-c3cccc(F)c3)n2n1` (centres undefined), the survival enhancement was 1.5%.

For the compound `CC(C)CN(CC(C)C)CC(O)CN(c1ccccc1)S(=O)(=O)c1ccccc1[N+](=O)[O-]` (centres undefined), the survival enhancement is -0.3%.

As for `O=C(NCc1ccccc1)C1=C[C@@H](c2ccccc2)C[C@@H](OCCCCO)O1`, the survival enhancement was -2.5%.

For the compound `Cc1ccccc1C(OCCN(C)C)C1CCCCC1` (centres undefined), the survival enhancement is -3.9%.

Turning to `N#C/C(=C(\O)C(F)(F)F)c1nnc2n1CCCCC2`, the survival enhancement was 2%.

Consider `CCCCSc1nnc2c(n1)OC=Nc1ccccc1-2`, for which the survival enhancement was 1%.

Regarding `Cc1ccc(OS(=O)Nc2cccc3nccnc23)cc1` (centres undefined), the survival enhancement was 1.2%.

On to `O=C(CCc1[nH]c2ccccc2c1Sc1ccccc1)N(CCO)CCO`, for which the survival enhancement is -1%.

On to `O=C(CSc1nnc(CN2CCCC2)n1-c1ccc(F)cc1)c1ccc2c(c1)OCO2`, for which the survival enhancement was 0%.

For the compound `O=C(Nc1ccncc1)c1c(F)cccc1F`, the survival enhancement is 39.6% (active).

With `C[C@H](CO)N1C[C@H](C)[C@@H](CN(C)C(=O)C2CCCCC2)OCc2cnnn2CCCC1=O`, the survival enhancement was 5.1%.

Consider `O=C(CN1C(=O)c2cccnc2Oc2ccc(Cl)cc21)Nc1ccc(F)cc1`, for which the survival enhancement was -2%.

Consider `COCCNC(=S)c1ccc(OC)cc1`, for which the survival enhancement was 5.9%.

Turning to `O=C(c1ccc(F)cc1)c1cn(Cc2ccc(F)cc2)c2cc3c(cc2c1=O)OCCO3`, the survival enhancement is -1.1%.

Take `CC1CCCCC1NC(=O)Cn1c(=O)cnc2ccccc21` (centres undefined): the survival enhancement is -0.7%.

As for `C[C@@H]1ON(C)[C@H]2C[C@H]3c4cc(N5CCN(C)CC5)ccc4CCN3C(=O)[C@@H]12`, the survival enhancement was -2.2%.

Regarding `COc1cccc(CNC(=O)CCN2C(=S)NC(C)(C)CC2C)c1` (centres undefined), the survival enhancement is -0.7%.

As to `O=C(OCCN1C(=O)c2ccccc2C1=O)[C@@H]1CC(O)CN1S(=O)(=O)c1ccccc1[N+](=O)[O-]` (some centres undefined), the survival enhancement was -1.2%.

Take `CC(C)CC(CC(C)C)=NNC(=O)c1ccc(CSc2nncn2C)cc1`: the survival enhancement was 2.3%.

For `COCCC(=O)N1CCC(Oc2ccc(C(=O)NCc3ccon3)cc2)CC1`, the survival enhancement was -0.4%.

As for `CCNC(=O)c1c(O)c2cccc3c2n(c1=O)CC3`, the survival enhancement is 8.3%.

In the case of `CCOc1ncccc1C(=O)Nc1ccc2c(c1)OCCO2`, the survival enhancement is 0.1%.

As to `CC1(C(=O)NCCc2c[nH]c3ccccc23)C=CC2(CCCCC2)N1C(=O)c1ccccc1` (centres undefined), the survival enhancement was -0.6%.

`Cc1ccc(C(=O)N/C(=C\c2ccco2)C(=O)NC2CCS(=O)(=O)C2)cc1` (centres undefined): the survival enhancement was -0.5%.

Turning to `O=C(CNCCC1=CCCCC1)Nc1ccccc1N1CCCCCC1`, the survival enhancement is -0.7%.

Turning to `CCN(CC)S(=O)(=O)c1ccc(N2CCCC2)c(NS(=O)(=O)c2cccs2)c1`, the survival enhancement is 0.5%.

Turning to `N#C/C(=C/c1cccc([N+](=O)[O-])c1)c1nnc2n1CCCCC2`, the survival enhancement is 32.2% (active).

With `COc1ccc(OC)c(CCNC(=O)CCn2ccc3cc(S(=O)(=O)N4CCCC4)ccc32)c1`, the survival enhancement is -0.3%.

For the compound `CC(=O)OCCN(CCCn1c(-c2ccncc2)nc2ccccc21)c1nc(-c2ccc(C)cc2)cs1`, the survival enhancement is 0.8%.

Take `Cc1nccn1-c1ccc(NC(=O)[C@H]2O[C@@H](n3cnc4c(N)ncnc43)[C@H](O)[C@@H]2O)cc1`: the survival enhancement is 1.4%.

In the case of `Cc1cccc(C(=O)Nc2ccccc2C(=O)NCc2cccnc2)c1`, the survival enhancement was 7.7%.

As for `O=C(Nc1nc(-c2ccncc2)cs1)C1COc2ccccc2O1` (centres undefined), the survival enhancement is 103% (active).

Regarding `O=C(NCc1ccccc1CN1CCCC1)c1cccc(S(=O)(=O)Nc2ccc(F)cc2)c1`, the survival enhancement is -0.3%.

Turning to `COc1ccc(N2C(=O)/C(=C\c3ccco3)N=C2SCC(N)=O)cc1Cl`, the survival enhancement was -1.3%.

For the compound `CC(=O)Nc1ccc(S(=O)(=O)Oc2ccc(/C=N/N=C3/NC(=O)C(CC(=O)O)S3)cc2)cc1` (centres undefined), the survival enhancement is 2%.

Consider `O=C1CC2(CCCC2)C(=O)N1CN1CCN(S(=O)(=O)c2ccc(F)cc2F)CC1`, for which the survival enhancement is -0.8%.

For `O=C(CCCN1C(=O)c2ccccc2C1=O)Oc1ccc(Cl)cc1`, the survival enhancement is 3.7%.

In the case of `CCc1nc2ccc(C(=O)Nc3cccc(OC)c3)cn2c1N(CCC(C)C)CCN(C)C`, the survival enhancement is -0.8%.
